Records with an inconclusive call do not appear. Calls of active or inactive are those of the source. Calls follow the shape of the dose curve; as a rule, active = well fitted curve in the direction sought with a large enough effect; inconclusive = small, poorly fitted or top-dose-only effect, or another doubt; inactive = no such curve, though single readings can be large; an effect the other way counts as inactive or inconclusive.
Experiment: HepG2 cells viability qHTS for Zika virus inhibitors (AID 1347168)
Conditions: Zika counter-screen; series mostly up to 45.9 µM; activity change, negative = cytotoxicity: at the top concentration
Method in brief: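 Counter-screen for cytotoxicity of hits from NS2B-NS3 protease qHTS. Overnight-attached cells (2.5 x 10^5 cells/mL, DMEM/4% FBS) were dosed in titration, incubated 24 to 48 hours, then assayed by CellTiter Glo.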
% is scaled to controls: 0 for no effect and ±100 for the full control effect.

Compound | activity change, negative = cytotoxicity
O=C(O)Cn1c(C(=O)Nc2nc(-c3ccccc3Cl)cs2)cc2ccccc21 | 6.94% (inactive)
CN1C[C@@H]2C[C@H]1CN2c1cc2c(cc1F)c(=O)c(C(=O)O)cn2C1CC1 | -0.0193% [at 26.9 µM] (inactive)
O=C(O)[C@@H]1[C@H]2C[C@H]3c4[nH]c5ccccc5c4CCN3C[C@@H]2CC[C@@H]1O | 2.36% (inactive)

Experiment: Tertiary RLuc qRT-PCR qHTS assay for Zika virus inhibitors (AID 1347169); also: top concentration of the series differs between compounds; nearly all actives have a fitted effect of over 55% in size
Conditions: infected Vero cells, reporter luminescence, 48-72 h; series mostly up to 45.9 µM; activity change, negative = inhibition: at the top concentration
Method in brief: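 Inhibition of ZIKV-RLuc replication in Vero cells, read as Renilla luminescence 1-1.5 hrs after live-cell substrate addition, following 48-72 hrs infection at MOI 1-2 in presence of compound.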

Compound | activity change, negative = inhibition
O=C(O)Cn1c(C(=O)Nc2nc(-c3ccccc3Cl)cs2)cc2ccccc21 | -13.3% (inactive)
COc1ccccc1Oc1c(NS(=O)(=O)c2ccc(C(C)(C)C)cc2)nc(-c2ncccn2)nc1OCCO | 14.1% [at 1.74 µM] (inactive)
CN1C[C@@H]2C[C@H]1CN2c1cc2c(cc1F)c(=O)c(C(=O)O)cn2C1CC1 | 10.1% [at 26.6 µM] (inactive)
O=C(O)[C@@H]1[C@H]2C[C@H]3c4[nH]c5ccccc5c4CCN3C[C@@H]2CC[C@@H]1O | -7.27% (inactive)

Source: PubChem BioAssay (NCATS)
